# D1 potentiator – Potentiators of Human D1 Dopamine Receptor: qHTS | HEK293 TREx D1 cells, calcium flux, dopamine EC20 potentiation | actives 0.036% (n = 360,000) | potentiation, % at 10 µM | D(1A) dopamine receptor (Homo sapiens), P21728 | AID 504651, 2011; in the data active = potentiation above about 30%
# Target sequence (P21728 whole entry, looked up): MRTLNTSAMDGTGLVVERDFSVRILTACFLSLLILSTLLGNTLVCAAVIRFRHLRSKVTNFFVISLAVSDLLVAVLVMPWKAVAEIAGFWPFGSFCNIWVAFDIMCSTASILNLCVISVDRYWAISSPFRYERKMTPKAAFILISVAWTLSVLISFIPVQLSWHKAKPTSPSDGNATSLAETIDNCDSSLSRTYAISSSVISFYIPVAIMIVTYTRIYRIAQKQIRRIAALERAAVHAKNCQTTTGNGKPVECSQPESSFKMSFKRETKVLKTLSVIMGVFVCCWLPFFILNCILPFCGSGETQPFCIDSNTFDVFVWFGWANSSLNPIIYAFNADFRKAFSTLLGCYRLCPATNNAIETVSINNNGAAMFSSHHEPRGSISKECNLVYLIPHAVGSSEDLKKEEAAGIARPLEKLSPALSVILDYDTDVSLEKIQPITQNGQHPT
# D1 ag – Allosteric Agonists of the Human D1 Dopamine Receptor: qHTS | D(1A) dopamine receptor (Homo sapiens), P21728 | HEK293 T-REx D1 cells, calcium flux, agonist mode | activation, % at 2 µM | actives 1% (n = 360,000)
#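 Agonism was scored from calcium flux recorded over 180 s (1 read/s) after pintool compound addition, following a 10-cycle baseline. Cells were inducible force-coupled HEK293 TREx D1, plated overnight at 30 C and loaded with no-wash calcium dye.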
# TRHR PAM – qHTS for Small Molecule Agonists and Allosteric Enhancers of Human TRH Receptor: Primary Screen for Enhancers; Thyrotropin-releasing hormone receptor (Homo sapiens), P34981; TRHR cells, fluo-8 calcium fluorescence, EC20 TRH enhancement; AID 493056, 2011; actives 0.66% (n = 360,000); enhancement, % at 2 µM; in the data active = enhancement above about 30%
#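 TRHR-expressing cells loaded with fluo-8 calcium dye were read kinetically (ex 480/em 530) during compound addition, then stimulated with an EC20 of TRH (10 nM final). Enhancement of the Gq-mediated intracellular calcium response was scored.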
# TRHR ag – qHTS for Small Molecule Agonists and Allosteric Enhancers of Human TRH Receptor: Primary Screen for Agonists; Thyrotropin-releasing hormone receptor (Homo sapiens), P34981; AID 493084, 2011; activation, % at 2 µM; actives 0.18% (n = 360,000); TRHR cells, calcium flux fluo-8, FDSS agonist mode
#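 Agonist-mode FDSS calcium read (Ex 480/Em 530, 1 s cycles) in 1536-well TRHR cells with fluo-8 dye, after 10-cycle baseline and 23 nL compound addition; TRH at EC20 (10 nM final) added afterwards for the enhancer phase.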
# D1 antag – Antagonist of Human D 1 Dopamine Receptor: qHTS; HEK293 TREx D1 cells, calcium flux, dopamine EC80; active compounds read low; AID 504652, 2011; actives 3.2% (n = 360,000); activity change, negative = inhibition, % at 10 µM; in the data active = activity change below about -30%
#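 Tetracycline-induced HEK293 T-REx cells with force-coupled D1 receptor were loaded with a no-wash calcium dye. Compound was added after a 10 s baseline and read kinetically for 180 s; EC80 dopamine was then added and calcium flux followed another 180 s.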
# Hits are given with their value; - = inactive; . = not tested or not shown. Only some compounds are listed: those with a hit (about 4.6% of all), similar ones and a draw of the others. Rule as the data show it, unless noted: active = activation above about 30%; inactive = the rest.
SMILES,D1 potentiator,D1 ag,TRHR PAM,TRHR ag,D1 antag
O=S(=O)(c1ccccc1)c1nnn2c1nc(NC1CCCCCC1)c1sccc12,-,-,-,-,-
O=C(NC1CCN(Cc2cccc([N+](=O)[O-])c2)CC1)c1ccccc1,-,-,-,-,-57.2
CCOc1ccccc1CNC(=O)c1cnc2sc(N3CCCCCC3)nn2c1=O,-,-,-,-,-
CSc1nc(NCc2ccco2)c2c3c(sc2n1)CN(C)CC3,-,-,-,-,-42
COc1cc(OC)c(NC(=O)c2cc3c(=O)oc4ccc(C)cc4c3s2)cc1Cl,-,-,-,-,-
O=C(CN1C(=O)NC2(CCCC2)C1=O)OCCOc1ccccc1,-,-,-,-,-
O=C(NCC1CCCCC1)c1cc(Br)ccc1Cl,-,-,-,-,-32.1
CCN(c1ccccc1)S(=O)(=O)c1ccc(OCc2c(C)noc2C)cc1,-,-,-,-,-32
Cc1cc2c(s1)c1cnn(Cc3ccc(F)c(F)c3F)c(=O)c1n2C,-,-,-,-,-
Cc1cccc(N2CCN(C(=O)c3cnn(-c4cccc(Cl)c4C)c3C3CCNCC3)CC2)c1C,-,-,-,-,-
COc1cccc(CNC(=O)CCCNS(=O)(=O)c2cccs2)c1,-,-,-,-,-92
O=C1C2C3C=CC(CC3)C2C(=O)N1c1cccc(Br)c1 (stereo not given),-,-,-,-,-37
COc1ccc(CNC(=O)COC(=O)CCCOc2ccc(Cl)cc2Cl)cc1,-,31,-,-,-
Cc1nc2ccc(NC(=O)c3ccccc3)cc2s1,-,-,-,-,-
COc1ccc(N(CC(=O)Nc2ccc(C)cn2)S(=O)(=O)c2c(C)noc2C)cc1,-,-,-,-,-80
COC(=O)c1cn(-c2ccccc2)nc1-c1ccc(OC)c(OC)c1,-,-,-,-,-
CCC(=O)c1ccc(OCC(=O)OCC(=O)NC2CCCCCCC2)cc1,-,-,-,-,-39
COc1ccccc1C(CCNS(=O)(=O)c1ccc(C)cc1)c1ccco1 (stereo not given),-,42,-,-,-
COc1ccc(C2NC(=O)C(C#N)=C(S)N2c2ccc(C)cc2)cc1OC (stereo not given),-,-,-,-,-
Cc1ccc(C)c(N2CCN(C(=O)C3CCN(S(=O)(=O)c4cn(C)cn4)CC3)CC2)c1,-,-,-,-,-
FC(F)(F)c1cccnc1Oc1ccc(C2=NCCS2)cc1,-,37.2,-,-,-
COc1ccc(S(=O)(=O)N(Cc2cc3cc(C)ccc3[nH]c2=O)CC2CCCO2)cc1 (stereo not given),-,-,-,-,-
CC(C)Cc1ccc(C(C)C(=O)Nc2ccc(O)cc2)cc1 (stereo not given),-,83,-,-,-68
O=C(/C=C/c1ccc(Cl)cc1Cl)NC(=S)Nc1ccc(CN2CCOCC2)cc1,-,-,-,-,-
CCCCNC(=S)NNC(=O)c1csc(C(C)C)c1,-,-,-,-,-45.3
SMILES,D1 potentiator,D1 ag,TRHR PAM,TRHR ag,D1 antag
CNC(=O)/C(C#N)=C/c1cn(CC(=O)NCc2ccco2)c2ccccc12,-,-,-,-,-
N#CC(C#N)=C1C=C2C=C(N3CCCCCC3)CCC2CC1 (stereo not given),-,383,-,205,-68
NC(=O)C1(N2CCCCC2)CCN(C(=O)Nc2ccc(F)cc2F)CC1,-,-,-,-,-
O=C(OCCOc1cccc(Cl)c1)c1ccc(F)c(S(=O)(=O)N2CCOCC2)c1,-,-,-,-,-
COc1ccc(-n2c3c(cc(-c4nc(-c5ccc(Cl)cc5)cs4)c2=O)C(=O)CC(C)(C)C3)cc1,-,-,-,-,-
CCOC(=O)c1sc(NC(=O)c2ccc(Cl)s2)cc1C,-,-,-,-,-
Cc1cccc(CSc2nc3c(c(-c4cccs4)c2C#N)CN(C)CC3)c1,-,-,-,-,-38
CC1(C(=O)Nc2cccc3ccccc23)CC1(Br)Br (stereo not given),-,-,-,-,-31.4
O=C(/C=C/c1ccc([N+](=O)[O-])cc1)NCCN1C(=O)S/C(=C\c2ccc(F)cc2)C1=O,-,-,-,-,-31
Cc1nn(-c2ccccc2)c(Cl)c1/C=N/Nc1ccc(Cl)c(C(=O)O)c1,-,-,-,-,-
CCn1c(=N)n(CC(O)COc2cccc(C)c2)c2ccccc21 (stereo not given),-,79,-,-,-
O=C(CNC(=O)c1cccc(Cl)c1)OC(C(=O)Nc1cc(C(F)(F)F)ccc1Cl)c1ccccc1 (stereo not given),-,-,-,-,-
O=C(CCCOc1ccccc1)NN1C(=O)NC2(CCCCC2)C1=O,-,-,-,-,-43.2
Cc1cc(C)cc(OCC(=O)NCc2nc(-c3ccccc3)no2)c1,-,-,-,-,-58.0
Cc1ccc(S(=O)(=O)NC(CC(C)C)C(=O)NCC(c2ccco2)N2CCCCC2)cc1 (stereo not given),-,-,-,-,-
COc1cccc(N2CCN(C(=O)C3CCN(S(=O)(=O)c4cn(C)cn4)CC3)CC2)c1,-,-,-,-,-
COc1ccc(CCNC(=O)c2ccc3c(c2)N(Cc2ccc(F)cc2)C(=O)CS3)cc1OC,-,-,-,-,-
CCc1ccc(NC(=O)c2cc3sc(Cl)cc3n2C)cc1,-,-,-,-,-42.7
COc1ccc(-n2cc(CNCCc3nc(C)cc(C)n3)c(-c3ccccc3Cl)n2)cc1,-,40,-,-,-
CN(C)CCNS(=O)(=O)c1ccc(N2CCc3ccccc32)c([N+](=O)[O-])c1,-,64,-,-,-
Cc1cc(NS(=O)(=O)c2ccc(NC(=O)COc3cc(C)c(Br)cc3C(C)C)cc2)no1,-,-,-,-,-
O=C(COC(=O)c1ccccc1C(=O)c1ccc(Cl)c([N+](=O)[O-])c1)NC1CCCCCC1,-,-,-,-,-34
Cn1cc(-c2cc3n(n2)CCC(=O)N3CC(=O)O)c2ccccc21,-,-,43,-,-
O=C(Nc1ccccc1N1CCOCC1)c1cc(Br)c(Br)s1,-,-,-,-,-31

# Screening results deposited in PubChem BioAssay by National Center for Advancing Translational Sciences (NCATS).
